Experimental findings from PubChem BioAssay (NCI) are described below.

Compounds without any hit were thinned out: in the full panel of roughly 79,000, 15% have a hit. Values without a mark were called inactive. Activity calls are given as the source filed them. No stated cut-off is given here; in the data, active means growth inhibition above about 70%; inactive means the rest.

Test [1] is described as follows: NCI Yeast Anticancer Drug Screen. Data for the rad50 strain (AID 155).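 Further: 0% = growth of vehicle-only cultures of the same strain.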 To be noted: S. cerevisiae rad50 strain growth inhibition; at 50.0 µM; stronger effect = higher value. An outline of the steps: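 Cells are treated with compound, grown, and their growth is then scored against vehicle-only cultures of the same repair-deficient yeast strain.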
Test [2] can be described thus: NCI Yeast Anticancer Drug Screen. Data for the mec2-1 strain (AID 157). To be noted: S. cerevisiae mec2-1 strain, at 50.0 µM, stronger effect = higher value. The essentials: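 Vehicle-treated cultures served as reference for growth inhibition of compound-exposed mec2-1 yeast.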
Test [3] can be described thus: NCI Yeast Anticancer Drug Screen. Data for the sgs1 mgt1 strain (AID 161).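 Further: 0% = growth of cultures given vehicle only.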 To be noted: S. cerevisiae sgs1 mgt1 strain, at 50.0 µM, stronger effect = higher value. An outline of the steps:
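Inhibition of yeast growth, normalised to vehicle-treated controls, is reported for a strain bearing genetic alterations in DNA damage repair.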

Test [4] is described as follows: NCI Yeast Anticancer Drug Screen. Data for the cln2 rad14 strain (AID 165).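 Further: 0% = growth equal to vehicle treated cultures.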 To be noted: S. cerevisiae cln2 rad14 strain, at 50.0 µM, stronger effect = higher value. An outline of the steps: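 Each compound was tested on cln2 rad14 yeast. Inhibition of growth was calculated against vehicle-exposed controls.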
A short description of test [5]: NCI Yeast Anticancer Drug Screen. Data for the bub3 strain (AID 167). To be noted: S. cerevisiae bub3 mutant strain, at 50.0 µM, stronger effect = higher value. The essentials:
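Part of a panel of yeast mutants defective in DNA damage repair or cell cycle regulation. Each strain is grown with compound, and inhibition is calculated relative to solvent-treated cultures.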

The nature of test [6]: NCI Yeast Anticancer Drug Screen. Data for the mlh1 rad18 strain (AID 175). To be noted: S. cerevisiae mlh1 rad18 strain growth inhibition; at 50.0 µM; stronger effect = higher value. An outline of the steps:
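Vehicle-treated cultures served as the reference for growth inhibition in a yeast strain carrying DNA damage repair alterations exposed to each compound.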

Consider `O=C(NC(CCS(=O)(=O)NCc1ccc(S(=O)(=O)F)cc1)C(=O)OCc1ccccc1)OCc1ccccc1` (stereo not given), for which the growth inhibition is 26.8% in test [1]; 5.7% in test [2]; 16.6% in test [3]; 15.4% in test [4]; 0.2% in test [5]; 29.9% in test [6].

On to `SCCS`, for which the growth inhibition in test [1] was -20.1%; in test [2], -5.2%; in test [3] it was -14.6%; in test [4], -5.6%; in test [5], -27.7%; in test [6] it was -25.7%.

Regarding `[N-]=[N+]=CC(=O)C1(C(=O)C=[N+]=[N-])CC1`, the growth inhibition in test [1] was -14.7%; in test [2], -11.2%; in test [3], -41%; in test [4] it was -18.1%; in test [5] it was -16.9%; in test [6], -27.1%.

In the case of `CCNc1ccc([N+](=O)[O-])cc1[N+](=O)[O-]`, the growth inhibition in test [1] is 11.3%; in test [2], 16.9%; in test [3], 7.45%; in test [4], 4.5%; in test [5], -6.4%; in test [6], 5.9%.

For `Oc1ccccc1/C=N/C(O)C(Cl)(Cl)Cl` (stereo not given), the growth inhibition in test [1] is 30.2%; in test [2], 31.6%; in test [3], 34.9%; in test [4], 41.3%; in test [5] it was 48.1%; in test [6], 30.6%.

`[Cl][Hg][c]1cccs1`: the growth inhibition is 99.6% (active) in test [1]; 99.8% (active) in test [2]; 99.5% (active) in test [3]; 99.5% (active) in test [4]; 99.7% (active) in test [5]; 99.6% (active) in test [6].

With `CC[C@@H](C)C(=O)O[C@H]1[C@H](O)[C@H]2[C@@H](CN3C[C@@H](C)CC[C@H]3[C@@]2(C)O)[C@@H]2C[C@]34O[C@]5(O)[C@@H](OC(=O)[C@@](C)(O)CC)CC[C@@]3(C)[C@@H]5[C@@H](OC(C)=O)[C@@H](OC(C)=O)[C@H]4[C@@]21O`, the growth inhibition in test [1] is 11.8%; in test [2] it was -15.3%; in test [3], 0.75%; in test [4], -4.3%; in test [5] it was 8.75%; in test [6], 7.35%.

For `C/C(=N\N=C(N)N)C(CN(C)C)C(c1ccccc1)c1c(O)c2ccccc2oc1=O` (stereo not given), the growth inhibition in test [1] is 25.6%; in test [2], 23.4%; in test [3], -4.45%; in test [4] it was 13.8%; in test [5], -1.5%; in test [6] it was 16.8%.

For `CO[C@@]12[C@@H]3N[C@@H]3CN1C1=C(C(=O)C(Nc3ccc(O)cc3C)=C(C)C1=O)[C@@H]2COC(N)=O`, the growth inhibition is 61% in test [1]; 29.1% in test [2]; 20% in test [3]; 44.4% in test [4]; -14.6% in test [5]; 71% (active) in test [6].

As for `COc1cccc(/C=N/[N-]C(=O)c2ccncc2)c1[O-].[Mn+2].[OH3+]`, the growth inhibition was 9.15% in test [1]; 12.5% in test [2]; 7.35% in test [3]; 9.95% in test [4]; 4.7% in test [5]; 20.6% in test [6].

For `COC1CC2C=CC3C4OC2(/C(C)=C/C(C)C(C(C)O)OC1=O)C3C(O)C(C)C4OC(=O)c1ccc[nH]1` (stereo not given), the growth inhibition in test [1] is 14.7%; in test [2], 6.35%; in test [3] it was 13.3%; in test [4], 10.7%; in test [5] it was -2.85%; in test [6], 14.1%.

In the case of `Cc1ccc(OP(=O)(Oc2ccc(C)cc2)Oc2ccc(C)cc2)cc1.Cc1ccc(OP(=O)(Oc2ccc(C)cc2)Oc2ccc(C)cc2)cc1.Cc1ccc(OP(=O)(Oc2ccc(C)cc2)Oc2ccc(C)cc2)cc1.Cc1ccc(OP(=O)(Oc2ccc(C)cc2)Oc2ccc(C)cc2)cc1.[O-][Cl+3]([O-])([O-])O.[Zn+2]`, the growth inhibition is 3.45% in test [1]; 9.9% in test [2]; 0.55% in test [3]; 6.45% in test [4]; 5.1% in test [5]; -21.9% in test [6].

As to `O=[N+]([O-])c1ccc2nc(-c3ccc(S(=O)(=O)F)cc3)cc(Cl)c2c1`, the growth inhibition is -19.1% in test [1]; 16.9% in test [2]; 4.45% in test [3]; -12.4% in test [4]; 13.3% in test [5]; -9.9% in test [6].

For the compound `CCOP(=O)(OCC)C(C)(C)OC(=O)NC#N`, the growth inhibition in test [1] is -24.2%; in test [2] it was -63.5%; in test [3], -36.2%; in test [4] it was -8.85%; in test [5], -13.6%; in test [6] it was -28.8%.

Consider `ClCCCN1CCN(CCCl)CC1`, for which the growth inhibition in test [1] was -11.6%; in test [2], -10.1%; in test [3] it was -1.75%; in test [4], 3.2%; in test [5], -13.8%; in test [6] it was -21.5%.

For `CCCCP(CCCC)CCCC`, the growth inhibition was -10% in test [1]; 0.95% in test [2]; 4.15% in test [3]; 19.2% in test [4]; 51% in test [5]; 19.6% in test [6].

Take `C[n+]1ccc(/C=C\c2ccc(N(CCCl)CCCl)cc2)c2ccccc21`: the growth inhibition in test [1] was 4.8%; in test [2], 15.9%; in test [3], 4%; in test [4], 24.1%; in test [5], 15.4%; in test [6], 18.6%.

For the compound `CC1(C)N=C(N)N=C(N)N1c1ccc(CCC(=O)Nc2cccc(S(=O)(=O)F)c2)c(Cl)c1`, the growth inhibition in test [1] is 57.7%; in test [2] it was 82.4% (active); in test [3] it was 68%; in test [4], -3.05%; in test [5], -31.9%; in test [6], 8.05%.

For the compound `[I][Ni][I].c1ccc([PH+](c2ccccc2)c2ccccc2)cc1.c1ccc([PH+](c2ccccc2)c2ccccc2)cc1`, the growth inhibition in test [1] is 21%; in test [2], 38.4%; in test [3], 64%; in test [4] it was 17.6%; in test [5], 5.7%; in test [6], 48.7%.

For `Cc1cccc(NC2=NCCO2)c1Cl`, the growth inhibition in test [1] is -20.4%; in test [2], -25.8%; in test [3], -11%; in test [4] it was 24.9%; in test [5], -9.3%; in test [6], -27.3%.
